Experiment [1] has as its target Thyrotropin receptor (Homo sapiens) (UniProt P16473). Description: qHTS assay to identify small molecule agonists of the thyroid stimulating hormone receptor (TSHR) signaling pathway (AID 1224843; calls by dose curve; further: nearly all actives have a fitted effect of over 45% in size). The method in brief:
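Steps: seed 800 TSHR-HEK293 cells per well; add test compound and hold 30 min at ambient temperature; dispense cAMP-d2 then anti-cAMP cryptate; incubate 1 h at ambient; measure fluorescence intensity.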

The nature of experiment [2]: qHTS assay to identify small molecule agonists of the hypoxia (HIF-1) signaling pathway - cell viability counter screen (AID 1224844; calls by dose curve; further: nearly all actives have a fitted effect of over 50% in size). The method in brief: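 Luminescent ATP content (CellTiter-Glo, 30 min, room temperature) served as the viability measure in HRE-bla ME-180 cells exposed to compounds for 17 hrs in low-serum medium (0.5% dialyzed FBS).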
Experiment [3] can be described thus: qHTS assay to identify small molecule agonists of H2AX (AID 1224845; active means well fitted activation curve with a large enough effect in the signal ratio in the repeat runs, not every such curve was filed as active; the % refers to the signal ratio). The method, boiled down:
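Wild-type CHO-K1 cells, plated overnight, exposed 3hr at 37C to 15 concentrations (0.76% DMSO final). Lysed, then HTRF anti-pH2AX (S139) cryptate and anti-H2AX-d2 antibodies, 24 hr room temperature; 665/620 nm emission read.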

Experiment [4] in a line: qHTS assay to identify small molecule agonists of the hypoxia (HIF-1) signaling pathway (AID 1224846; active means well fitted activation curve with a large enough effect in the signal ratio in the repeat runs, not every such curve was filed as active; the % refers to the signal ratio). The method, boiled down: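 Measured by blue/green FRET after loading CCF4-AM: beta-lactamase expressed from a hypoxia response element in ME-180 cells. Test agents were delivered in DMSO and left 17 hrs; cells had been plated 5 hrs earlier in low-serum (0.5% dialyzed FBS) medium.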

Experiment [5] can be described thus: qHTS RealTime-Glo MT Cell Viability Assay in HepG2 cells - 24 hour (AID 1224867). Further: nearly all actives have a fitted effect of over 50% in size. The method in brief: (§1)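 HepG2 suspension premixed with RealTime-Glo reagents is plated at 600 cells per well and left 5 h at 37 C/5% CO2. Compounds in DMSO then go in, and bioluminescence reflecting viable cell number is recorded over 40 h.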
Experiment [6] in a line: qHTS RealTime-Glo MT Cell Viability Assay in HEK293 cells - 32 hour (AID 1224868). Further: nearly all actives have a fitted effect of over 50% in size. Further: potency means the concentration at half of the fitted maximal effect. The method in brief:
(§2)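 Reads taken at 0, 8, 16, 24, 32 and 40 h from the same wells. HEK293 cells (600/well) carried RealTime-Glo reagents from seeding, with compound added after a 5 h settle at 37 C.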

A short description of experiment [7]: A CellTox Green Cytotoxicity Assay to monitor cytotoxicity in HEK293 cells - 0 hour (AID 1224869). Further: nearly all actives have a fitted effect of over 50% in size. The method, boiled down: (§3)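 Each value comes from one timepoint of a single continuous run in which HEK293 cells with CellTox Green were exposed to compound for up to 40 h at 37 C, dye fluorescence rising with cell death.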
The nature of experiment [8]: qHTS RealTime-Glo MT Cell Viability Assay in HepG2 cells - 40 hour (AID 1224870). Further: nearly all actives have a fitted effect of over 50% in size. The method in brief:
(§4)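 HepG2 cells (600/well) mixed with RealTime-Glo MT reagent, settled 5 h at 37 C/5% CO2 before compound addition. Nonlytic NanoLuc luminescence from viable-cell prosubstrate reduction read repeatedly during 40 h treatment at 37 C.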

Experiment [9] is described as follows: qHTS RealTime-Glo MT Cell Viability Assay in HEK293 cells - 16 hour (AID 1224872). Further: nearly all actives have a fitted effect of over 50% in size. Further: potency means the concentration at half of the fitted maximal effect. The method, boiled down: as §2
Experiment [10] can be described thus: qHTS RealTime-Glo MT Cell Viability Assay in HepG2 cells - 8 hour (AID 1224873). Further: nearly all actives have a fitted effect of over 55% in size. The method in brief: as §4
The nature of experiment [11]: qHTS RealTime-Glo MT Cell Viability Assay in HEK293 cells - 40 hour (AID 1224874). Further: nearly all actives have a fitted effect of over 50% in size. Further: potency means the concentration at half of the fitted maximal effect. Particulars: RealTime-Glo luminescence; max response: hits give low values. The method, boiled down:
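qHTS format; HEK293 cells with NanoLuc/prosubstrate reagent, 37 C/5% CO2 for 5 h pre-dosing; compounds 23 nL in DMSO; luminescence at each time point reflects viable cells.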

Experiment [12] is described as follows: A CellTox Green Cytotoxicity Assay to monitor cytotoxicity in HepG2 cells - 16 hour (AID 1224876). Further: nearly all actives have a fitted effect of over 45% in size. The method, boiled down: (§5)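 Continuous culture of HepG2 cells with a membrane-impermeant DNA dye; rising fluorescence marks dead cells. Compound exposure lasted up to 40 h at 37 C, with reads every 8 h from 0 h.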
Experiment [13] in a line: qHTS RealTime-Glo MT Cell Viability Assay in HepG2 cells - 32 hour (AID 1224877). Further: nearly all actives have a fitted effect of over 55% in size. The method, boiled down: as §1
Experiment [14] in a line: A CellTox Green Cytotoxicity Assay to monitor cytotoxicity in HepG2 cells - 24 hour (AID 1224878). Further: nearly all actives have a fitted effect of over 45% in size. The method, boiled down: as §5
Experiment [15] is described as follows: A CellTox Green Cytotoxicity Assay to monitor cytotoxicity in HepG2 cells - 40 hour (AID 1224879). Further: nearly all actives have a fitted effect of over 40% in size. The method in brief:
as §5

Experiment [16] in a line: qHTS assay to identify small molecule agonists of H2AX - cell viability counter screen (AID 1224847; calls by dose curve; further: top concentration of the series differs between compounds; nearly all actives have a fitted effect of over 30% in size). The method, boiled down:
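For this counter screen, overnight-attached CHO-K1 cells received test compounds (15 concentrations, 0.76% DMSO final); 3 hr later at 37C, CellTiter-Glo reagent was added and luminescence recorded after 30 min at room temperature.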

The nature of experiment [17]: A CellTox Green Cytotoxicity Assay to monitor cytotoxicity in HEK293 cells - 24 hour (AID 1224875). Further: nearly all actives have a fitted effect of over 45% in size. The method in brief:
as §3

A short description of experiment [18]: A CellTox Green Cytotoxicity Assay to monitor cytotoxicity in HEK293 cells - 40 hour (AID 1224871). Further: nearly all actives have a fitted effect of over 45% in size. The method, boiled down:
as §3

Experiment [19] can be described thus: qHTS assay to identify small molecule antagonists of the estrogen related receptor (ERR) signaling pathway from Tox21 library (AID 1224848). Further: nearly all actives have a fitted effect of over 50% in size. Further: potency means the concentration at half of the fitted maximal effect. The method, boiled down: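 Luminescent reporter read-out (ONE-Glo) from NTP's ERR cell line after 18 h treatment at 37 C with DMSO-dissolved Tox21 compounds; cells pre-plated 6 h beforehand at 2,000 per well.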
Experiment [20] in a line: qHTS assay to identify small molecule agonists of the estrogen related receptor (ERR) signaling pathway from Tox21 library (AID 1224849; calls by dose curve; further: nearly all actives have a fitted effect of over 15% in size). Conditions: ERR reporter cell line, ONE-Glo luciferase, 18 h; at 92.4 µM (top of the series) unless noted. The method in brief: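 We plated ERR reporter cells, waited 6 h, added compounds in DMSO by pin tool and incubated them 18 h at 37 C. ONE-Glo was then added and luminescence read after 30 min.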

Values without a mark were called inactive. Inconclusive results are not listed. Activity calls are given as the source filed them. Unless noted, the call rests on the fitted dose curve; in most records, active means well fitted curve in the direction sought with a large enough effect in the repeat runs; inconclusive means weak or mixed curves; inactive means no such curve, though single readings can be large; an effect the other way counts as inactive or inconclusive.

Data on eight molecules can be found in PubChem BioAssay (Tox21).
On the % scale 0 is the no-effect control and ±100 the full control effect.

Sequence of Thyrotropin receptor (Homo sapiens) (P16473 whole entry, looked up): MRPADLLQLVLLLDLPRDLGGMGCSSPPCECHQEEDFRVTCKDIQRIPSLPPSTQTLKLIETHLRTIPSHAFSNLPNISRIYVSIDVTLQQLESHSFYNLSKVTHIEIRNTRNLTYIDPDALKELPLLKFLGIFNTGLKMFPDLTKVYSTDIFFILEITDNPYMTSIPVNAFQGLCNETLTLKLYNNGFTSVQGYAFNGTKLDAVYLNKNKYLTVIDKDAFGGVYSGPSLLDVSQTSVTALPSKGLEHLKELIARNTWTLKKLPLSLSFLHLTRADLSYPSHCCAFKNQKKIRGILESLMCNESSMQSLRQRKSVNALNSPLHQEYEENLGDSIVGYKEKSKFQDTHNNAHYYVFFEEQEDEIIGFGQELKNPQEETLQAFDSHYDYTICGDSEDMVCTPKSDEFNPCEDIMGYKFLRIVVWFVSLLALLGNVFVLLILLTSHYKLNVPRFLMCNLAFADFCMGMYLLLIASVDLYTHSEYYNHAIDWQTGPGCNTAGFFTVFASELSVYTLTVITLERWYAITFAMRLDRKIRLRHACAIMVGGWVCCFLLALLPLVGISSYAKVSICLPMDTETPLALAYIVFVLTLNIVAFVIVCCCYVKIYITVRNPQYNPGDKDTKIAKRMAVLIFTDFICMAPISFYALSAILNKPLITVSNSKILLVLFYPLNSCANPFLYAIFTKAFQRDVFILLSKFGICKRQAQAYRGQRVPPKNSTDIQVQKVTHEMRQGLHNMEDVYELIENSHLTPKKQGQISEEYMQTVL

As to `COc1ccc(C(=O)Nc2ccccc2)cc1[N+](=O)[O-]`, the Potency result in experiment [1], in [2], in [3], in experiment [7], in [8] and in experiment [12] was “inactive” each time. In addition, the Potency entry in [13], in [14] and in experiment [15] was “inactive” in each case. The molecule was called inactive in experiment [4], in experiment [5] and in experiment [10]. Moreover, the Potency in experiment [6], in experiment [9] and in experiment [11] was 24.7 µM (active) throughout.

In the case of `Nc1ccc(F)cc1F`, the Potency entry in experiment [1], in experiment [2], in [3], in [16], in [6] and in experiment [8] was “inactive” in each case. Further, the Potency entry in experiment [9], in experiment [17], in [12], in experiment [13] and in experiment [15] was “inactive” in each case. The call in experiment [4] and in experiment [10] was inactive. For the same molecule, the max response in [11] is -13.8%.

As to `Cc1ccc(NC=O)c(C)c1`, the Potency entry in experiment [1], in experiment [2], in [3], in experiment [16], in [6] and in experiment [8] was “inactive” each time. For the same molecule, the Potency entry in experiment [18], in experiment [9], in experiment [17], in experiment [12], in experiment [13] and in experiment [14] was “inactive” in each case. Moreover, the Potency result in [15] is “inactive”. Further, the outcome in experiment [4], in [5] and in experiment [10] was inactive. Also, in experiment [11], the max response was 4.39%.

Regarding `C1CCN(CN2CCCCC2)CC1`, the Potency result in experiment [1], in experiment [2], in experiment [3], in experiment [16], in [6] and in experiment [8] was “inactive” throughout. For the same molecule, the Potency result in experiment [9], in [17], in experiment [12], in experiment [13], in experiment [14] and in [15] was “inactive” each time. Also, the outcome in experiment [4], in experiment [5] and in experiment [10] was inactive. Also, the max response in experiment [11] is 7.66%.

For the molecule `COc1ccc(C(=O)c2ccc(C)cc2)c(O)c1`, the Potency entry in experiment [1], in experiment [2], in [3], in experiment [19], in experiment [7] and in [8] was “inactive” each time. Further, the Potency entry in [17], in experiment [12], in experiment [13], in experiment [14] and in experiment [15] was “inactive” each time. Also, the molecule was called inactive in [4] and in experiment [10]. Further, the activity change, positive = activation in experiment [20] is 16.4% (active).

For `C=CC(=O)NC(C)(C)C`, the Potency result in [1], in experiment [2], in experiment [3], in [6], in experiment [7] and in [18] was “inactive” throughout. The Potency entry in [9], in experiment [17], in [12], in experiment [13], in experiment [14] and in experiment [15] was “inactive” each time. Also, the molecule was classed as inactive in experiment [4], in experiment [5] and in experiment [10]. For the same molecule, the max response in experiment [11] is 1.33%.

On to `O=C(N[C@@H](Cc1ccccc1)[C@@H](O)C(=O)N1C[C@@H](O)[C@@H](O)C1)c1cc2cc(Cl)ccc2[nH]1`, for which the Potency result in experiment [1], in [2], in [3], in [7], in experiment [8] and in experiment [18] was “inactive” each time. In addition, the Potency entry in [9], in [17] and in experiment [13] was “inactive” each time. The call in [4] and in experiment [10] was inactive. The Potency in experiment [19] is 54.5 µM (active). For the same molecule, in [20], the activity change, positive = activation is -40.7%.

For the molecule `Cc1ccc(S(=O)(=O)NC(=O)NC2CCCC2)cc1`, the Potency entry in experiment [1], in [2], in [3], in experiment [16], in experiment [6] and in experiment [8] was “inactive” throughout. The Potency result in [18], in experiment [9], in experiment [17], in experiment [12], in experiment [13] and in experiment [14] was “inactive” throughout. In addition, the Potency result in experiment [15] was “inactive”. Further, the result in experiment [4] and in experiment [10] was inactive. The max response in [11] is 0.385%.
